Screens from PubChem.
Only some compounds are listed: those with a hit (about 2.4% of all), similar ones and a draw of the others.
M1 antag = blocks human M1 muscarinic receptor | 1.3% of 360,000 active | P11229 | inhibition, % at 3 µM | CHO-K1 hM1, Fluo-8 calcium fluorescence, ACh EC80 antagonist;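 active = percent inhibition above its own plate's cutoff, namely the mean of that plate's compound wells plus 3 SD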;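 note: peak over basal fluorescence ratio during 140 s after agonist addition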
Target sequence (P11229 whole entry, looked up): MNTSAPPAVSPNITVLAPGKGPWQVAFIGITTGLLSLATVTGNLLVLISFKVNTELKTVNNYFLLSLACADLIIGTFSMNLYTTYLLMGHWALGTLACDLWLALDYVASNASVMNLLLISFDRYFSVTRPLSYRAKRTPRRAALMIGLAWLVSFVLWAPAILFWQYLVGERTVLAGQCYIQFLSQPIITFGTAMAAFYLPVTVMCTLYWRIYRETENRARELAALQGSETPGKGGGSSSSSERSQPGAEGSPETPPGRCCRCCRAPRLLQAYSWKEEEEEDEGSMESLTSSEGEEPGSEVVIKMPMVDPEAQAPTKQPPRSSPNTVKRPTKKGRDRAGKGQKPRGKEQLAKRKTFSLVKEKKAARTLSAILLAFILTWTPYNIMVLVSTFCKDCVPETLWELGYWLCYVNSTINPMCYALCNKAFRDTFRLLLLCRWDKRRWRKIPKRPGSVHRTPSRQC
M1 PAM = positive allosteric modulators of human M1 muscarinic receptor; P11229; CHO-K1 hM1, Fluo-8 calcium fluorescence, ACh EC20; 0% = ACh EC20, 100% = maximal ACh; activation, % at 3 µM; 0.088% of 360,000 active; in the data active = activation above about 19%, passing the limit was not always enough
M1 ag = agonists of human M1 muscarinic receptor; CHO-K1 hM1, Fluo-8 calcium fluorescence, agonist mode; 0% DMSO, 100% acetylcholine EC100; AID 588814; 0.33% of 360,000 active; activation, % at 3 µM; P11229;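 active = activation above the run's mean compound activation plus 3 SD, cut at about 16% in these data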;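 note: peak over basal fluorescence ratio within a 140 s kinetic read after compound addition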
CHO-K1 Ca antag = nonselective inhibitor or artifact in parental CHO-K1 cells; ATP-induced calcium, Fluo-8 fluorescence; inhibition, % at 3 µM; 0.6% of 360,000 active;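 active = inhibition above a per-plate cutoff, the plate's mean sample inhibition plus 3 SD, cut at about 24% in these data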
CHO-K1 Ca PAM = M1 PAM counterscreen hit in parental CHO-K1 cells. ATP EC20, Fluo-8 calcium fluorescence; 0% at ATP EC20, 100% at ATP max. activation, % at 3 µM. 0.02% of 360,000 active. AID 602247;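 active = activation above the run cutoff, the mean activation of all test compounds plus 3 SD, cut at about 40% in these data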;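 note: peak over basal fluorescence ratio in a 140 s read after ATP addition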
M1 ag parental = M1 agonist counterscreen hit in parental CHO-K1 cells; 0.48% of 360,000 active; AID 602248; activation, % at 3 µM; Fluo-8 calcium fluorescence; scaled to maximal ATP response, vehicle zero; in the data active = activation above about 15%;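 note: untransfected CHO-K1 host cells lacking M1 receptor as counterscreen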
Of the large screens only hits and unclear results are named; the others gave an inactive call.

CC(C)Oc1cccc(NC(=O)C2(C)CCN2C(C)C)c1 (stereo not given)	none
COc1cccc(CN(C)C(=O)c2cc(COc3ccc4ncccc4c3)on2)c1	M1 antag 50, CHO-K1 Ca antag 44, M1 ag parental 19
O=C(CCc1nc2ccccc2c(=O)[nH]1)NCCN1C(=O)S/C(=C\c2ccc(Cl)cc2Cl)C1=O	M1 antag 26
Cc1ccc2[nH]c(C(=O)N3CCOCC3)cc2c1	CHO-K1 Ca antag 25
COc1ccc(S(=O)(=O)N(C)C[C@@H]2OCCCC[C@H](C)Oc3ccc(NC(=O)Nc4ccc(C(F)(F)F)cc4)cc3C(=O)N([C@H](C)CO)C[C@H]2C)cc1	none
Cc1ccc(NC(=S)Nc2ccc(OC(F)F)c(Cl)c2)cc1F	M1 antag 24.5
COCc1cc([C@@H]2C[C@H]3CN(c4ccccc4)C(=O)[C@]34CCCN24)ccc1OC	M1 antag 57
CCCN1CCN(C(=O)C2CCN(S(=O)(=O)c3c(C)noc3/C=C/c3ccc(C)cc3)CC2)CC1	M1 antag 33.9
CCn1c2c(c(=N)c3c1CCC3)CCCC2	none
COc1cc(/C=N/N2C(=O)CSC2=S)cc(Br)c1O	M1 antag 38, M1 ag 55, M1 ag parental 48
CNC(=O)/C(C#N)=C/c1ccc(-c2ccccc2[N+](=O)[O-])o1	CHO-K1 Ca antag 27
Cc1ccccc1N1C(=O)C2ON(c3ccccc3)C(c3ccco3)C2C1=O (stereo not given)	M1 ag parental 16
Cc1ccc(-c2ccc(CN3C(C)C(=O)N(Cc4cn(CC5CCCCC5)nn4)CCS3(=O)=O)cc2)cc1 (stereo not given)	none
O=C(c1cc(C2CC2)nn1-c1ccccc1)N1CCN(S(=O)(=O)c2ccc(F)cc2)CC1	none
CC(C)C(=O)Nc1ccc2c(c1)nc(CCN1CCN(c3ccccc3)CC1)n2C	M1 antag 45
O=C1CCCN1c1ccc(S(=O)(=O)N2CCCCC2)cc1	none
CCNC(=O)C1(C)CCN(C(=O)c2ccc3c(c2)OCO3)C1 (stereo not given)	none
COc1ccc(NC(=O)Nc2ccc3c(c2)N(C)C(=O)CS3)cc1Cl	CHO-K1 Ca antag 28.1
Cc1nnc(SCC(=O)c2cc(C)n(-c3c(C)n(C)n(-c4ccccc4)c3=O)c2C)s1	none
C=CCn1c(SC(C)C(=O)NC2(C#N)CCCCC2)nnc1-c1ccc(OC)cc1 (stereo not given)	M1 antag 33.0
COC(=O)c1cccc(C23CC4(C2)[C@H](CN(C)[C@@H]4c2ccccc2)C3c2ccccc2)c1 (stereo not given in full)	M1 antag 63.6
COc1ccc(OC)c(CCNC(=O)c2ccc3c(c2)N(Cc2ccccc2)CCS3)c1	none
Cn1nc(C(=O)N2CCN(c3ccc([N+](=O)[O-])cc3)CC2)c2c1-c1ccccc1S(=O)(=O)C2	none
CCCSc1nc(N)nc2c1ncn2C1OC(CO)C(O)C1O (stereo not given)	none
O=C(c1cnc2ccc3ccccc3c2c1)c1cc(F)ccc1O	CHO-K1 Ca PAM 40
CN(C)CCCN(Cc1ccccc1)C(=S)Nc1ccc(OC(F)F)cc1	M1 antag 55
O=[N+]([O-])c1ccc(S(=O)(=O)Nc2ccncc2)cc1	none
O=[N+]([O-])c1ccc(CN2CCCCCC2)cc1	none
S=C(Nc1ccc(Cl)c(Cl)c1)NN1CCOCC1	none
O=C(Cc1ccccc1[N+](=O)[O-])Nc1ccc2c(c1)OCCO2	none
Cc1cccc(C2N(c3ccc(F)cc3)C(=O)C3CCCN32)c1 (stereo not given)	CHO-K1 Ca antag 30.6
CCN(CC#CCC1(O)c2ccccc2-c2ccccc21)CCO	none
CC(C)(C)C1CCC(=NNC(=O)C(=O)NC2CCCCC2)CC1 (stereo not given)	none
CCCN1C(=O)/C(=C/c2c(NCCCOCC)nc3c(C)cccn3c2=O)SC1=S	none
COc1ccc(CN2CC(C(N)=O)Oc3ccccc32)cc1F (stereo not given)	none
O=C1N/C(=N\S(=O)(=O)Cc2ccccc2)S/C1=C/c1cc([N+](=O)[O-])ccc1O	M1 antag 36.7, M1 ag 29.5, CHO-K1 Ca antag 41.0, M1 ag parental 36.5
COc1ccc(C(c2nnnn2-c2ccc3c(c2)OCCO3)N2CCN(C/C=C/c3ccccc3)CC2)cc1 (stereo not given)	M1 antag 94
O=C(Nc1ccc2c(c1)OCO2)Nc1ccc2c(c1)OCO2	none
O=C(CN1C(=O)CCC1=O)Nc1ccc(Cc2ccc(NC(=O)CN3C(=O)CCC3=O)cc2)cc1	none
Cn1c(=O)[nH]c(=O)c2c1nc(SCC(=O)O)n2CCOc1ccccc1	M1 antag 54.7
CCOC(=O)C(=O)N(C)c1c(CC)nc2c(OCc3ccc(OC(F)F)cc3)cccn12	none
CNC(=O)COc1ccc(S(=O)(=O)N2CCCC2)cc1	none
